# Bioassay records deposited in PubChem BioAssay by several laboratories.
# A selection: hits, their analogues and other compounds. The true share with any hit is near 5.9%.
# FXN GAA850 act: frataxin GAA850 promoter activation. HEK293 lucGAA850 FXN promoter luciferase reporter, 24 h; percent of 10 µM SAHA response. activation, % at 6 µM. hit rate 0.56% among 360,000;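 active = activation above the average of all compounds screened plus 3 SD, cutoff fixed separately per campaign, cut at about 7.5% in these data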;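 also: 0% = DMSO wells and 100% = 10 µM SAHA wells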
# HSF-1 act: increases HSF-1 driven luciferase reporter signal; NIH3T3-HGL HSF-1 luciferase reporter, MG132, 8 h; 100% = twice DMSO control signal; activation, % at 9 µM; hit rate 1.7% among 300,000; AID 504408;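 active = mean replicate activation of at least 50% with a set share of replicates each reaching 50%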;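 also: 0% = median of the neutral control wells and 100% = twice that signal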
# HSF1 inhib: HSF1 inhibition. activity change, negative = inhibition, % at 7.5 µM (by protocol). hit rate 0.77% among 300,000. NIH3T3-HGL HSE-luciferase, MG132-induced, luminescence 8 h; stronger effect = lower value;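 active = more than half of replicate wells show activity change below -50%, luminescence cut by over half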;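 also: luciferase reports HSF-1 transcriptional activity via heat shock element; 0% = median of DMSO wells and -100% = zero luminescence signal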
# AHR activator: activates the human aryl hydrocarbon receptor. P35869. AHR-responsive luciferase reporter cells, luminescence. activation, % at 5 µM. hit rate 2.5% among 320,000. AID 2796; in the data active = activation above about 47%;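 also: 0% = vehicle wells and 100% = reference agonist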
# Target sequence (P35869 whole entry, looked up): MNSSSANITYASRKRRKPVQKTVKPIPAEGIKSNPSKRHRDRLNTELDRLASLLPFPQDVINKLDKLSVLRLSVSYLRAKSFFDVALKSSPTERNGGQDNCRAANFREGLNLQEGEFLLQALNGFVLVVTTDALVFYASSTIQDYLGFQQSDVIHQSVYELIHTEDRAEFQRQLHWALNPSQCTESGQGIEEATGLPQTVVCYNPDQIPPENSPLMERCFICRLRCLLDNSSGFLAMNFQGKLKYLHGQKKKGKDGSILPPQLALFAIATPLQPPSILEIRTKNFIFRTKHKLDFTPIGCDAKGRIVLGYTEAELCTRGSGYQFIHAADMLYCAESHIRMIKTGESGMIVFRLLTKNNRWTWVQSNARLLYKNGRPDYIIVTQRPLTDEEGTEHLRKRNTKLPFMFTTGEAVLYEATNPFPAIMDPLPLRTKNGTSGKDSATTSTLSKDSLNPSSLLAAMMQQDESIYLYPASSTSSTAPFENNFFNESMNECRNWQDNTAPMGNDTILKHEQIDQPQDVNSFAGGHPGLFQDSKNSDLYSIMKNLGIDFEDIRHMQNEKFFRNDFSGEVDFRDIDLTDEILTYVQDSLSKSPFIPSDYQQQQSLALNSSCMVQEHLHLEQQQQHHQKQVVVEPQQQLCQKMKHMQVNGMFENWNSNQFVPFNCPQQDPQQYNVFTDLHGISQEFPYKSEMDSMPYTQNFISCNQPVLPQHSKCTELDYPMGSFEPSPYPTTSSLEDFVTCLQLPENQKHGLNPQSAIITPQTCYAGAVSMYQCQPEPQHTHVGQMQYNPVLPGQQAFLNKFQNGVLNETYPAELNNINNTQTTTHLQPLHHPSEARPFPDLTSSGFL
# DAX1 inh: inhibitors of human orphan nuclear receptor DAX1 (NR0B1); P51843; HEK293 Gal4-DAX1 luciferase reporter, luminescence; inhibition, % at 6.75 µM; hit rate 0.99% among 340,000; AID 504766;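 active = inhibition above the mean over all tested compounds plus 3 SD, cut at about 4.2% in these data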;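 also: 0% = DAX1-transfected cells with DMSO and 100% = empty-vector control cells with DMSO; inhibition shows as a rise in luminescence from relieved DAX1 repression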
# HSP90 inh: blocks HSP90-mediated luciferase refolding in reticulocyte lysate. Rabbit reticulocyte lysate, luciferase refolding luminescence, 3 h. inhibition, % at 5.6 µM. hit rate 0.91% among 290,000. AID 1789;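 active = inhibition above the screen-wide mean plus 3 SD, computed separately per campaign, cut at about 16% in these data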;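 also: 0% = DMSO wells and 100% = 60 µM geldanamycin wells; inhibitors lower the luminescence because luciferase stays unfolded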
# AHR act cf: confirmation of human aryl hydrocarbon receptor activators | human cells, AHR-responsive luciferase reporter, luminescence | hit rate 87% among 2,300 | shares compounds with AHR activator | activation, % at 9 µM; in the data active = activation above about 49%;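 also: HepG2 hepatoma cells carrying a DRE-driven firefly luciferase reporter; 0% = vehicle wells and 100% = reference agonist wells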
# PXR counter: activates human PXR in AHR activator counter-screen; activation, % at 11.6 µM; cell-based PXR reporter, luciferase luminescence; shares compounds with AHR activator; hit rate 88% among 2,300; in the data active = activation above about 11%;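 also: human hepatoma DPX-2 cells expressing full-length human PXR; 0% = DMSO and 100% = reference agonist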
# * hit, by the source's call; x = not tested or not shown.
SMILES,FXN GAA850 act,HSF-1 act,HSF1 inhib,AHR activator,DAX1 inh,HSP90 inh,AHR act cf,PXR counter
O=C(CN1CCCCCC1)Nc1ccc(Br)cc1,4,8,1,84*,0,3,112*,60*
Cc1ccccc1NS(=O)(=O)c1ccc(F)cc1,4,-1,3,2,-1,2,x,x
CCc1c(C)c2c(C)nn(-c3ccccc3)c2[nH]c1=O,1,2,6,97*,0,7,94*,24*
Cc1c(C(=O)NC(C)c2ccccn2)oc2c(Cl)cccc12 (stereo not given),2,x,x,x,-2,x,x,x
CCCCCC(=O)N1C[C@H](O)[C@@H](n2cc(COC(=O)c3ccccc3)nn2)C[C@@H]1c1ccc(OC)cc1,0,x,x,x,0,x,x,x
COc1cc(Cl)ccc1OCc1cc(C(=O)NCc2cc(C(C)C)no2)no1,5,29,4,115*,1,-5,105*,45*
COc1cc2c(cc1NC(=O)CSc1ccccn1)oc1ccccc12,3,46,36,105*,1,1,91*,16*
CC(=O)Nc1sc(-c2ccc(Cl)cc2)nc1-c1ccccc1,2,-5,-1,92*,0,-8,-4,16*
COc1ccccc1CNC(=O)COC(=O)c1ccc2c(=O)n3c(nc2c1)CCCCC3,2,x,x,-1,0,x,x,x
CC1(C)SC(=S)N(/N=C/c2ccccc2)C1N(O)C(=O)Nc1ccc([N+](=O)[O-])cc1 (stereo not given),0,-13,4,3,0,-2,x,x
O=C1c2ccccc2C(=O)N1CCCCN(C(=O)c1ccc([N+](=O)[O-])cc1)c1ccc(Cl)cc1,2,-21,3,90*,-2,2,90*,214*
CC(=O)c1ccc(Nc2ncnc3ccc(Br)cc23)cc1,-5,x,x,x,2,x,x,x
Cc1cc(C)c(C#N)c(SCC(=O)c2cccs2)n1,2,28,11,165*,1,0,112*,28*
O=C(N/N=C/c1cccc(O)c1)c1ccc(COc2ccc3c(c2)CCC3)o1,0,x,x,118*,1,16,64*,19*
N/C(=N\OC(=O)c1ccc2c(c1)OCO2)c1ccc(Cl)cc1,3,49,26,6,1,-4,x,x
O=C1NC(c2ccc(Cl)cc2)Nc2ccccc21 (stereo not given),0,70*,30,80*,-1,1,115*,25*
CC(C)Oc1ccc(C(CCN)C2CCCCC2)cc1 (stereo not given),-1,7,5,1,1,1,x,x
COc1cccc(NC(=O)c2cccc(OC)c2OC)c1,3,26,21,34,1,-3,x,x
COc1ccccc1N1CCN(CCCNC(=O)Cn2ncc3c([nH]c4ccccc43)c2=O)CC1,1,4,-4,4,-1,-2,x,x
C[C@H](CO)N1C[C@H](C)[C@@H](CN(C)Cc2ccc(-c3ccccc3)cc2)Oc2c(NS(=O)(=O)c3cccs3)cccc2C1=O,-6,x,x,3,-1,x,x,x
CCc1nc2ccccc2c(C(=O)OCc2nc3ccccc3c(=O)[nH]2)c1C,-2,x,x,118*,0,x,86*,54*
CC(=O)c1ccc(N=Nc2ccc(C)cc2)cc1,0,-33,-27,x,0,15,x,x
O=C(c1cc2cc(F)ccc2[nH]1)N1CCc2ccccc2C1,5,29,8,82*,1,0,110*,46*
COc1cc(OC)c(N2CC(C(=O)NCCC3=CCCCC3)CC2=O)cc1Cl (stereo not given),-1,x,x,0,0,x,x,x
CCc1nc2c(OCc3ccc(C(F)(F)F)cc3)cccn2c1N(C)C(=O)C1CC1,-2,x,x,x,x,x,x,x
SMILES,FXN GAA850 act,HSF-1 act,HSF1 inhib,AHR activator,DAX1 inh,HSP90 inh,AHR act cf,PXR counter
O=c1[nH]cnc2c1sc1nc(C(F)F)cc(-c3ccccc3)c12,0,x,x,106*,0,x,76*,10*
O=C(Nc1nc(-c2ccco2)c(-c2ccco2)s1)C1CCC1,3,12,4,106*,-1,9,91*,25*
O=[N+]([O-])c1cccc(-c2cc3ccccc3[nH]2)c1,1,13,12,84*,0,1,134*,15*
CCC1=NN=C(c2ccc(F)cc2)C(c2c[nH]c3ccccc23)N1O (stereo not given),0,13,3,87*,0,-3,78*,20*
COc1ccc(NC(=O)c2cc(=O)[nH]c3ccccc23)cc1,1,26,2,100*,0,2,108*,20*
Cc1ccc(-c2csc(C(O)c3ccccc3)n2)cc1C (stereo not given),-1,x,x,x,x,x,x,x
Cc1cc(C)nc(Nc2ncc(O)n2-c2ccccc2)n1,1,14,1,90*,0,0,61*,x
O=C(NCc1ccccn1)c1ccc2ccccc2n1,1,-8,5,91*,0,-4,86*,16*
COCCNC(=O)c1cc(-c2ccccc2OC)on1,-1,-7,0,-1,1,-1,x,x
Cc1noc(C)c1COc1ccc(CC(=O)NCc2ccccc2)cc1,-1,x,x,0,0,-1,x,x
O=Cc1c(NCc2ccco2)nc2ccccn2c1=O,2,4,-2,3,0,0,x,x
O=C(NC1=NCCS1)c1ccccc1F,3,19,-2,0,x,x,x,x
COCC(=O)N/N=C/c1ccc(Sc2nc3ccccc3s2)o1,2,-5,7,86*,-2,0,81*,22*
CN1CCc2c(sc3c2C(=O)NC(c2cccs2)N3)C1 (stereo not given),5,12,-10,85*,1,-1,92*,37*
Cc1ccc(C2=NNC(=Nc3ccc(F)cc3)SC2)cc1,3,x,x,x,0,2,x,x
CN1CCN(C(=O)c2cc3ccccc3[nH]2)CC1,0,-10,-1,18,0,-3,x,x
CCOC(=O)c1ccc(NC(=O)N2CCN(C(=O)C3CCCO3)CC2)cc1 (stereo not given),1,-18,-21,5,0,2,x,x
CCCCCC(=O)Nc1nc(C)c(-c2csc(Nc3cc(OC)ccc3OC)n2)s1,-2,-4,-2,84*,-1,3,82*,73*
COc1ccc2nc(C)cc(N/N=C/c3ccccc3)c2c1,-5,x,x,142*,0,x,96*,2
CCN(CC)C(=O)C1=C(C)N(CCCOC)C(=O)C(CC(=O)NC2CCCC2)C1 (stereo not given),-1,x,x,x,1,x,x,x
